Assay outcomes (PubChem BioAssay)
SKKanGAS inh: SKKanGAS growth inhibition; S. pyogenes SKKanGAS, kanamycin growth, BacTiter-Glo, 6 h; inhibition, % at 7.5 µM; 300,000 tested, 1.3% active; AID 1662;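 active means mean replicate score, as percent of positive control median, at least 50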;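 further: strain carries kanamycin resistance gene driven by streptokinase promoter and grows in 40 µg/ml kanamycin; loss of luminescence reflects streptokinase promoter inhibition or plain growth inhibition; 0% = median of DMSO wells and 100% = positive control at its reference dose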
tim23-1 inh: growth inhibitors of tim23-1 mutant yeast; S. cerevisiae tim23-1 growth, BacTiter-Glo luminescence, 24 h; inhibition, % at 20 µM; 330,000 tested, 1.3% active; AID 463212;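 active means growth inhibition of the mutant yeast at or above 50%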;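 further: temperature-sensitive mutant grown at 25 °C; plate controls were DMSO-treated mutant yeast for no effect and medium wells lacking yeast for full effect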
PfHsp90 set2: growth inhibition of yeast expressing Plasmodium Hsp90; S. cerevisiae expressing PfHsp90, BacTiter-Glo ATP, 48 h; yeast lacking PDR1 and PDR3 efflux regulators; inhibition, % at 9.4 µM; 310,000 tested, 0.32% active;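 active means every replicate shows inhibition above about 80%, whatever the replicate mean, limit read from the data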;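 further: 0% = DMSO neutral controls and 100% = 20 µM radicicol positive controls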
NLRP3 yeast inh: NALP3 inhibition in yeast; Yeast reconstituted NLRP3/ASC/caspase-1, beta-gal luminescence, 24 h; inhibition, % at 10 µM; 330,000 tested, 0.39% active; AID 2825;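 active means inhibition of 50% or more; inactive means inhibition below 50%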;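 further: plate controls were induced DMSO wells for no effect and uninduced yeast grown without galactose for full effect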
tim10-1 inh: tim10-1 yeast growth inhibition | S. cerevisiae tim10-1 ts strain growth, BacTiter-Glo, 24 h | inhibition, % at 20 µM | 330,000 tested, 2.2% active | AID 463190;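 active means inhibition of at least 40%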;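 further: mutant grown at 25 °C; 0% = DMSO wells with yeast and 100% = wells holding no yeast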
TIM10 inh: inhibits growth of TIM10 yeast strain; AID 463195; 330,000 tested, 1.4% active; S. cerevisiae TIM10 strain growth, BacTiter-Glo luminescence, 24 h; inhibition, % at 10 µM;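 active means inhibition of 40% or more at the single tested concentration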;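 further: wild-type TIM10 isogenic control strain grown at permissive 25 °C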
NALP3 confirm: confirmation of NALP3 inhibitors in yeast; shares compounds with NLRP3 yeast inh; yeast expressing human NALP3, luminescence; inhibition, % at 10 µM; 1,300 tested, 81% active; AID 435006; in the data active means inhibition above about 48%
Casp1 ASC ctr: caspase-1-ASC yeast counter-screen hit; shares compounds with NLRP3 yeast inh; yeast expressing Caspase-1-ASC, luminescence counter screen; inhibition, % at 10 µM; 1,000 tested, 66% active
NALP3 yeast rt: retest-confirmed inhibitor of NALP3 in yeast | 1,000 tested, 53% active | shares compounds with NLRP3 yeast inh | inhibition, % at 10 µM | yeast expressing human NALP3, luminescence read-out
Starred values were filed as active, the others as inactive; nt = no result given. This is a sample that favours compounds with a hit; in the whole collection about 4.5% have one here. Unless noted, no stated cut-off is given here; in the data, active means inhibition above about 50%; inactive means the rest.

SMILES	SKKanGAS inh	tim23-1 inh	PfHsp90 set2	NLRP3 yeast inh	tim10-1 inh	TIM10 inh	NALP3 confirm	others
C(=C\n1nnc2ccccc21)/c1ccccn1	6	15	4	53*	-14	-5	71*	Casp1 ASC ctr=37
Nc1nc(C(F)(F)F)cc(=O)n1N	-13	5	-1	14	-12	-3	nt
Cc1cc2ncn(S(=O)(=O)N3CCCCC3)c2cc1C	7	30	-7	69*	30	16	61*	Casp1 ASC ctr=74*;NALP3 yeast rt=68*
Cc1ccc(NC(=O)Cc2ccsc2)cc1Cl	2	15	-3	54*	0	-4	68*	Casp1 ASC ctr=43;NALP3 yeast rt=38
O=[N+]([O-])c1ccc(/C=N/Nc2ccc3ccccc3c2)o1	19	13	10	30	8	-24	nt
Cc1ccc(Cl)cc1NC(=O)c1cnn2c1NC(c1ccco1)CC2C(F)(F)F (stereo not given)	-1	25	35	58*	16	14	66*	Casp1 ASC ctr=72*;NALP3 yeast rt=57*
NCCOc1ccccc1-c1ccccc1	3	-8	-56	54*	-6	0	66*	Casp1 ASC ctr=56*;NALP3 yeast rt=50*
O=S(=O)(c1c(F)cccc1F)N(CCc1ccc(F)cc1)C[C@@H](O)COCc1ccccc1	nt	nt	120*	nt	nt	nt	nt
O=C1/C(=C\c2ccco2)SC(=S)N1c1ccc(O)cc1	10	43	-19	81*	6	17	61*	Casp1 ASC ctr=26;NALP3 yeast rt=32
CC1(C)C2CC[C@]3(C)C(CC=C4[C@@H]5C[C@@](C)(CO)[C@@H]6C[C@@]5(CC[C@]43C)C(=O)O6)[C@@]2(C)CC[C@@H]1O (stereo not given in full)	6	-4	nt	55*	-17	-31	58*	Casp1 ASC ctr=28;NALP3 yeast rt=30
Cc1nnc(NC(=O)C2CCN(S(=O)(=O)c3ccc(Cl)cc3)CC2)s1	2	3	-2	7	8	-5	nt
Cc1cc(C)cc(N=C2NC(=O)/C(=C/c3cccs3)S2)c1	17	13	-2	18	7	13	nt
CSc1nc2ccc(S(=O)(=O)N3CCCC3)cc2s1	2	-2	7	85*	-8	-10	86*	Casp1 ASC ctr=86*;NALP3 yeast rt=80*
CCn1c2c(c(=N)c3c1CCC3)CCCC2	0	-8	nt	6	-13	2	nt
COCCNC(=O)CCn1nc(-c2ccc(C)cc2)ccc1=O	-1	-4	6	3	-5	6	nt
O=C(CN1C(=O)c2ccc(Br)cc2C1=O)NCC1CCCO1 (stereo not given)	6	7	-5	6	12	4	nt
Oc1ccc(N=Nc2ccc3c(c2)OCCO3)c(O)c1	-4	36	1	50*	31	17	66*
Cc1ccc(OCc2nc(-c3cccnc3)no2)cc1C	-11	16	2	51*	13	4	61*	Casp1 ASC ctr=36;NALP3 yeast rt=40
COc1ccc(C(NC(=O)CN2C(=O)NC3(CCc4ccccc43)C2=O)c2ccc(OC)cc2)cc1 (stereo not given)	nt	21	nt	17	8	10	nt
O=C1/C(=C\c2ccc3c(c2)OCO3)CCC/C1=C/c1ccc2c(c1)OCO2	10	14	20	50	0	20	49*	Casp1 ASC ctr=28;NALP3 yeast rt=23
Cc1cc(Cl)ccc1NS(=O)(=O)c1c(C)[nH]c(=O)[nH]c1=O	0	-6	-6	-3	3	8	nt
CCCCCC(=O)N1CCN(CCN=CC2=C(O)CC(c3ccc(OC)c(OC)c3)CC2=O)CC1 (stereo not given)	2	11	7	58*	14	15	66*	Casp1 ASC ctr=43;NALP3 yeast rt=37
CC(=NNC(=S)SCc1ccccc1)c1ccccn1	nt	nt	22	nt	nt	nt	nt
CCOc1ccc(/C(O)=C2/C(=O)C(=O)N(CCCN3CCOCC3)C2c2ccc(F)cc2)cc1C (stereo not given)	6	7	-14	50*	4	7	67*	Casp1 ASC ctr=48;NALP3 yeast rt=28
O=C1CN(S(=O)(=O)c2cccc(Cl)c2Cl)CCN1	nt	11	10	-7	6	2	nt
SMILES	SKKanGAS inh	tim23-1 inh	PfHsp90 set2	NLRP3 yeast inh	tim10-1 inh	TIM10 inh	NALP3 confirm	others
CCC(=Nc1ccccc1O)C1=C(O)CC(c2ccccc2)CC1=O (stereo not given)	3	15	40	62*	-8	10	74*	Casp1 ASC ctr=55*;NALP3 yeast rt=56*
Cc1ccc(S(=O)(=O)N(C)/N=C/c2ccc(N(C)C)cc2)cc1	-12	1	8	51*	-2	-9	54*	Casp1 ASC ctr=19;NALP3 yeast rt=27
CCc1noc(C)c1C(=O)Nc1cccc(S(=O)(=O)N(C)c2ccccc2)c1	-1	26	nt	11	21	28	nt
NCCc1nnc(SCc2c(Cl)cccc2Cl)o1	-4	-5	7	84*	-10	-5	82*	Casp1 ASC ctr=83*;NALP3 yeast rt=92*
CCN(C(=O)CSc1nnc(COc2ccccc2F)n1N)c1c(N)n(Cc2ccccc2)c(=O)[nH]c1=O	nt	nt	-10	nt	nt	nt	nt
O=C1/C(=C/c2ccccc2O)SC(=S)N1Cc1cccnc1	-3	1	7	17	23	10	nt
COCCNC(=O)c1cc2c3ccccc3n(C)c2s1	-1	8	nt	-7	10	-14	nt
CC(C)Nc1cc(C(F)(F)F)nc(-c2ccccn2)n1	1	-10	nt	2	35	-13	nt
COc1ccc(C(c2c(C)[nH][nH]c2=O)c2c(C)[nH][nH]c2=O)cc1Br	-2	35	-15	35	14	39	nt
O=S(=O)(c1ccc(Cl)cc1)n1ccc2cccnc21	5	17	nt	61*	-4	-7	61*	Casp1 ASC ctr=56*;NALP3 yeast rt=41
CC(O)CNc1nc2c(c(=O)n(Cc3ccccc3)c(=O)n2C)n1C (stereo not given)	-5	-3	-14	1	-2	-1	nt
Cc1cc(C)c(S(=O)(=O)c2ccccc2)c(OC(=O)c2c(Cl)cccc2Cl)n1	5	35	33	26	26	31	nt
CN1CCN(S(=O)(=O)c2ccc(N(C)Cc3ccc(OC(F)F)cc3)c([N+](=O)[O-])c2)CC1	-4	15	-21	12	24	13	nt
CCN1CCN(C(=O)N[C@@H](C(=O)N[C@@H]2C(=O)N3[C@@H]2SC(C)(C)[C@@H]3C(=O)O)c2ccccc2)C(=O)C1=O	103*	13	nt	-3	5	7	nt
O=C(O)c1ccc(C=NNC(=O)c2cccc3ccccc23)cc1	nt	nt	-46	nt	nt	nt	nt
Cc1cc(C(=O)COC(=O)c2ccc(F)cc2F)c(C)n1C1CC1	nt	0	-9	22	-3	-16	nt
Fc1cccc(Nc2ncnc3c2cnn3-c2ccccc2)c1	-6	38	22	63*	2	1	77*
